Source: PubChem BioAssay (NCI)
About 79,000 compounds went through this panel and 15% of them were active in at least one assay; those are over-represented in the sample as a whole. No stated cut-off is given here; in the data, active means growth inhibition above about 70%; inactive means the rest.

How the values were obtained:
[1] = NCI Yeast Anticancer Drug Screen. Data for the rad50 strain (AID 155);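 further: 0% = growth of vehicle-only cultures of the same strain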; settings: S. cerevisiae rad50 strain growth inhibition; at 50.0 µM; stronger effect = higher value
In short: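 Genetically altered yeast (DNA repair pathway); compound treatment; growth inhibition vs vehicle ctrl.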

[2] = NCI Yeast Anticancer Drug Screen. Data for the mec2-1 strain (AID 157); settings: S. cerevisiae mec2-1 strain, at 50.0 µM, stronger effect = higher value
In short: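 Mutant yeast (mec2-1) grown with compound; growth inhibition relative to vehicle control reported.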

[3] = NCI Yeast Anticancer Drug Screen. Data for the sgs1 mgt1 strain (AID 161);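 further: 0% = growth of cultures given vehicle only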; settings: S. cerevisiae sgs1 mgt1 strain, at 50.0 µM, stronger effect = higher value
In short: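 Percent growth inhibition was derived by comparing compound-exposed mutant yeast with vehicle-exposed cultures. The strain carries alterations in DNA damage repair.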

[4] = NCI Yeast Anticancer Drug Screen. Data for the cln2 rad14 strain (AID 165);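 further: 0% = growth equal to vehicle treated cultures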; settings: S. cerevisiae cln2 rad14 strain, at 50.0 µM, stronger effect = higher value
In short: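 Readout is yeast growth inhibition versus vehicle-treated controls, using a strain with cln2 and rad14 alterations exposed to compound.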

[5] = NCI Yeast Anticancer Drug Screen. Data for the bub3 strain (AID 167); settings: S. cerevisiae bub3 mutant strain, at 50.0 µM, stronger effect = higher value
In short: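 Yeast carrying a defined mutation is treated with each compound, and growth is compared with that of vehicle-exposed cells to give inhibition.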

[6] = NCI Yeast Anticancer Drug Screen. Data for the mlh1 rad18 strain (AID 175); settings: S. cerevisiae mlh1 rad18 strain growth inhibition; at 50.0 µM; stronger effect = higher value
In short: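 Genetically defined yeast (DNA repair-deficient) exposed to compounds; growth inhibition determined relative to vehicle.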

Measured: growth inhibition

CCCCCCCCCC(C(=O)OCC)(C(=O)OCC)C1CCCC1
inactive: [1] -26.9% | [2] -4.6% | [3] -12.1% | [4] 5.75% | [5] -7.8% | [6] -30.1%

C/C=C\COC(=O)CC(C)=O
inactive: [1] -1.35% | [2] -23.4% | [3] -4.3% | [4] -2.75% | [5] -26.3% | [6] -16.6%

O=C1OC2=C(CCCC2)C(N2CCCCC2)C12SCCCS2 (stereo unspecified)
inactive: [1] 3.65% | [2] 14.4% | [3] -6.75% | [4] 11.4% | [5] 5% | [6] 2.55%

NC(Cc1ccc(OC(c2ccccc2)(c2ccccc2)c2ccccc2)cc1)C(=O)O (stereo unspecified)
inactive: [1] -23.6% | [2] -9.5% | [3] 0.75% | [4] -18.4% | [5] -6.1% | [6] -12.2%

CCOC(=O)Cc1c(Cc2[nH]c(C(=O)OCc3ccccc3)c(CC(=O)OCC)c2CC(=O)OCC)[nH]c(C(=O)OCc2ccccc2)c1CC(=O)OCC
inactive: [1] -10.7% | [2] -21.6% | [3] -19% | [4] -3.1% | [5] -3.35% | [6] -17.3%

Cn1c(Cc2ccccc2)c([N+](=O)[O-])c(=O)n(C)c1=O
inactive: [1] -0.2% | [2] -5.25% | [3] -2.1% | [4] -8.2% | [5] -6.35% | [6] -2.4%

CCCCOC(=S)Nc1ccc(S(=O)(=O)c2ccc(NC(=S)OCCCC)cc2)cc1
inactive: [1] 23.4% | [2] 0.15% | [3] 13.4% | [4] 9.35% | [5] -4.9% | [6] -9.65%

COc1ccc(Cc2coc3ccccc3c2=O)cc1
inactive: [1] 13.1% | [2] 7.35% | [3] 13.7% | [4] 4.85% | [5] 25.2% | [6] 9.4%

CCOc1ccccc1C=Nc1cc(C(C)C)c(O)cc1C
inactive: [1] -10.2% | [2] -17.2% | [3] 5.6% | [4] -4.6% | [5] 0.85% | [6] -12.3%

O=C1c2ccccc2C2(O)NC(=S)N(c3ccccc3)C12O (stereo unspecified)
inactive: [1] -14.2% | [2] -20.8% | [3] 4.95% | [4] 15.4% | [5] 6.2% | [6] -2.1%

COc1cc(/C=C/Cc2cc3c(cc2OCCO)OCO3)cc(OC)c1OC
inactive: [1] -1.05% | [2] 0.3% | [3] 7.6% | [4] -11.7% | [5] -4.65% | [6] 19.6%

Cc1nc(C(N)=S)sc1C(=O)CC(=O)C(=O)Nc1ccc(Br)cc1
inactive: [1] 2.5% | [2] -38.5% | [3] -24.4% | [4] 1.35% | [5] -25.8% | [6] -14.8%

CC(=O)n1cc(CC(C)O)c(=O)[nH]c1=O (stereo unspecified)
inactive: [1] -2.45% | [2] -21% | [3] -16.2% | [4] 4.85% | [5] -13.2% | [6] -28.1%

CCc1cc(CCC(=O)Nc2ccccc2[N+](=O)[O-])[nH]c(=S)n1
inactive: [1] -10.6% | [2] -20.8% | [3] 11.3% | [4] 12% | [5] -14.3% | [6] -11.2%

CCOC(=O)C(C)(Cc1ccco1)C(=O)OCC
inactive: [1] -16.1% | [2] -10.3% | [3] -5.2% | [4] -33.5% | [5] 14.4% | [6] -12.3%

CCOC(=O)C(C)(C)O
inactive: [1] 18.8% | [2] 14% | [3] 1.05% | [4] -35.9% | [5] 9.05% | [6] 19.2%

c1ccc2c(c1)CCc1ccccc1N2
inactive: [1] 1.65% | [2] 13.8% | [3] -28.9% | [4] 6.45% | [5] 15.1% | [6] -3.4%

CCN(CC)CCCC(C)n1c(-c2ccc(OC)cc2)nc2cc(Cl)ccc21 (stereo unspecified)
inactive: [1] -0.65% | [2] 8.5% | [3] 26.9% | [4] 10.1% | [5] 6.55% | [6] 4.6%

CCCCC(CN(C)C)C(=O)/C=C/c1ccccc1 (stereo unspecified)
inactive: [1] 23.2% | [2] 2.9% | [3] 32.9% | [4] -0.7% | [5] 17.4% | [6] 27.8%

COC(=O)c1cccn1C(=O)c1ccc(C)c(OCc2ccccc2)c1[N+](=O)[O-]
inactive: [1] 1.6% | [2] -15.8% | [3] 4.95% | [4] -8.3% | [5] 18.5% | [6] 8.05%

CCCCCCCCCC/C=C/C=O
inactive: [1] 57.6% | [2] 43.5% | [3] 53.8% | [4] 18.7% | [5] 43.6% | [6] 8.9%

Oc1ccc(Br)cc1C=Nc1ccccc1
inactive: [1] 26.3% | [2] 18.9% | [3] 40.8% | [4] 29.4% | [5] 26.2% | [6] 14.9%

CC(C)N(C(=O)C1C2CCC(CC2)C1C(=O)N(C(C)C)C(C)C)C(C)C (stereo unspecified)
inactive: [1] 2.4% | [2] 17.5% | [3] 11.3% | [4] -0.9% | [5] 27.6% | [6] 20.7%

CNc1nc(=S)nc(-c2ccccc2)s1
inactive: [1] 11.7% | [2] 13.3% | [3] 11.3% | [4] -8.45% | [5] 11.8% | [6] -9.6%

NC1=NN(c2c(Cl)cc(Cl)cc2Cl)C(=O)C1
inactive: [1] 21.9% | [2] -3.8% | [3] 17.6% | [4] 33.3% | [5] 33% | [6] 39.6%

Cc1ccc(C)c(NC(=O)OC/C=C/c2ccccc2)c1
inactive: [1] -1.2% | [2] 29.2% | [3] 19.9% | [4] -10.9% | [5] 26.7% | [6] 41.2%

O=C(OC(c1ccccc1)c1ccccc1)c1ccccc1C(=O)c1ccccc1
inactive: [1] -18.6% | [2] -15.1% | [3] -21% | [4] -16.6% | [5] -3.25% | [6] -36.1%

COc1ccc(/C(O)=C/c2nc3cccc([N+](=O)[O-])c3[nH]c2=O)cc1
inactive: [1] 20.2% | [2] -14.8% | [3] 2.3% | [4] -14.1% | [5] -35.4% | [6] 17.7%

CCOC(=O)c1c(C)c(C)n2c1NC(=O)C2
inactive: [1] -4.5% | [2] -4.6% | [3] -37.5% | [4] -36.8% | [5] -30.6% | [6] -13.9%

COc1ccc(CCNC(=O)CCc2ccccc2CO)cc1OC
inactive: [1] 15.8% | [2] 13.9% | [3] -36.9% | [4] -5.9% | [5] -39.2% | [6] -5.9%

COc1ccc(CCCCl)c(C2=NCCc3ccccc32)c1
inactive: [1] 25.2% | [2] 12.7% | [3] -17.3% | [4] 12.2% | [5] -0.55% | [6] 1.95%

CC(=O)OC1C(C)OC(n2cnc3c(=O)[nH]cnc32)C1OC(C)=O (stereo unspecified)
inactive: [1] 2.95% | [2] -15.6% | [3] -0.45% | [4] -3.45% | [5] -2% | [6] 10.8%

N#C/C(=C/c1cccs1)c1ccc(Cl)cc1
inactive: [1] -4.6% | [2] -15.2% | [3] -11.8% | [4] -21.1% | [5] -16.1% | [6] 1.85%

NCC(=O)c1cc2ccccc2[n+]([O-])c1
inactive: [1] 1.6% | [2] -4.45% | [3] 1.8% | [4] -51.2% | [5] -8.5% | [6] -14.4%

CCOC(=O)c1cc(C)nc(Cl)c1C#N
inactive: [1] 6.3% | [2] 12.8% | [3] 7.9% | [4] 13.7% | [5] 21.1% | [6] 12.4%

COc1ccc2c(=O)cc[nH]c2c1OC
inactive: [1] -13.9% | [2] -16.4% | [3] -8.2% | [4] -23.9% | [5] 9.1% | [6] 4.85%

CCCCC1CCCCC1=O (stereo unspecified)
inactive: [1] 16.4% | [2] -15.2% | [3] 3.1% | [4] 12.5% | [5] -0.45% | [6] 5.1%

CC1CCC/C1=C(/I)C(=O)c1ccccc1 (stereo unspecified)
inactive: [1] 2.25% | [2] -6.75% | [3] 24.6% | [4] 7.85% | [5] -2.15% | [6] -59.6%

COc1ccc(C2CC(=O)N(c3nccc(C)n3)C(=O)C2)cc1
inactive: [1] 13.5% | [2] 14.4% | [3] 15.9% | [4] -19.1% | [5] -16.5% | [6] 14.2%

COC(=O)c1cc2ccccc2c2c3c(ccc12)OCO3
inactive: [1] 9.4% | [2] -0.15% | [3] -10.3% | [4] -43.6% | [5] -4.05% | [6] -14.3%

O=C(O)c1cc(=O)[nH]c2ccccc12
inactive: [1] -10.1% | [2] -5.7% | [3] 8% | [4] -0.95% | [5] 1.7% | [6] 14.9%
